Data as given in PubChem BioAssay (NCATS).
Several values for one entry are separate records, joined by “and”; a condition that tells them apart may be missing. Identical values can stand only once. Results filed as inconclusive are left out. More than one record can exist for a structure, and the calls need not agree. Activity calls are given as the source filed them. The call rests on the fitted dose curve; in most records, active means well fitted curve in the direction sought with a large enough effect; inconclusive means small, poorly fitted or top-dose-only effect, or another doubt; inactive means no such curve, though single readings can be large; an effect the other way counts as inactive or inconclusive.

Experiments:
CRL-7250 = normal cell line; experiment: Cytotoxic Profiling of Annotated Libraries Using Quantitative High-Throughput Screening (AID 1296008); conditions: Five cell lines viability, CellTiter-Glo ATP luminescence, 48-72 h; max response: stronger effect = lower value; further: nearly all actives have a fitted effect of over 60% in size; on max response: on the % scale 0 is the no-effect control and ±100 the full control effect
In short: (§1)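 Cells exposed to compounds for 48 or 72 hr at 37 degrees Celsius. Viability read as ATP-coupled luminescence with CellTiter-Glo after 10 min at room temperature.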

HEK293 = experiment: as above; conditions: Five cell lines viability, CellTiter-Glo ATP luminescence, 48-72 h; max response: stronger effect = lower value
In short: as §1

HaCat [1] = experiment: as above; conditions: Five cell lines viability, CellTiter-Glo ATP luminescence, 48-72 h; max response: stronger effect = lower value
In short: as §1

KB-3-1 = experiment: as above; conditions: Five cell lines viability, CellTiter-Glo ATP luminescence, 48-72 h; max response: stronger effect = lower value
In short: as §1

NIH3T3 = experiment: as above; conditions: Five cell lines viability, CellTiter-Glo ATP luminescence, 48-72 h; max response: stronger effect = lower value
In short: as §1

MCC-26 = experiment: qHTS assay to identify novel small-molecules to repurpose for Merkel cell carcinoma treatment (AID 1296009); conditions: MCC and control cell lines, CellTiter-Glo viability, 72 h; series mostly up to 46 µM; further: nearly all actives have a fitted effect of over 60% in size
In short: (§2)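 Dose-response viability screen; 72 hr exposure at 37 degree celsius; CellTiter-Glo added, 10 min room temperature, luminescence read; RLUs scaled between no-cell and DMSO wells.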

MKL-1 = experiment: as above; conditions: MCC and control cell lines, CellTiter-Glo viability, 72 h; series mostly up to 46 µM
In short: as §2

MKL-2 = experiment: as above; conditions: MCC and control cell lines, CellTiter-Glo viability, 72 h; series mostly up to 46 µM
In short: as §2

UISO = experiment: as above; conditions: MCC and control cell lines, CellTiter-Glo viability, 72 h; series mostly up to 46 µM
In short: as §2

WaGa = experiment: as above; conditions: MCC and control cell lines, CellTiter-Glo viability, 72 h; series mostly up to 46 µM
In short: as §2

C33A = experiment: Primary qHTS to identify gynecologic anti-cancer compounds using libraries of approved drugs and bioactive compounds (AID 1345084); conditions: Gynecologic cancer cell panel viability, ATPlite luminescence, 48 h; series mostly up to 57.5 µM; further: nearly all actives have a fitted effect of over 55% in size
In short: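 ATP-based viability (ATPlite), 1,000 cells/well, 16 h pre-incubation, 48 h compound at 37 C, 5% CO2, 15 min RT before read.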

MCC-13 = experiment: qHTS assay to identify novel small-molecules to repurpose for Merkel cell carcinoma treatment (AID 1296009); conditions: MCC and control cell lines, CellTiter-Glo viability, 72 h; series mostly up to 46 µM; further: nearly all actives have a fitted effect of over 60% in size
In short: as §2

TAB109 = experiment: qHTS profiling for inhibitors of Plasmodium falciparum proliferation (AID 504749); further: nearly all actives have a fitted effect of over 60% in size; conditions: P. falciparum in erythrocytes, SYBR Green DNA, 72 h; series mostly up to 28.7 µM
In short: (§3)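 Each compound contacts P. falciparum-infected red blood cells for 72 h at 37 C; lysis buffer (Tris, EDTA, saponin, Triton X, SYBR Green I) is added and fluorescence measured next morning; values normalized to controls.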

TAB113 = experiment: as above; conditions: P. falciparum in erythrocytes, SYBR Green DNA, 72 h; series mostly up to 28.7 µM
In short: as §3

TAB165 = experiment: as above; conditions: P. falciparum in erythrocytes, SYBR Green DNA, 72 h; series mostly up to 28.7 µM
In short: as §3

W2 = experiment: as above; conditions: P. falciparum in erythrocytes, SYBR Green DNA, 72 h; series mostly up to 28.7 µM
In short: as §3

SC27B = experiment: as above; conditions: P. falciparum in erythrocytes, SYBR Green DNA, 72 h; series mostly up to 28.7 µM
In short: as §3

HACAT [2] = experiment: qHTS assay to identify novel small-molecules to repurpose for Merkel cell carcinoma treatment (AID 1296009); conditions: MCC and control cell lines, CellTiter-Glo viability, 72 h; at 44.8 µM (top of the series) unless noted; further: nearly all actives have a fitted effect of over 60% in size
In short: as §2
Potency means the concentration at half of the fitted maximal effect.

CC(C)C[C@H](NC(=O)[C@H](Cc1ccccc1)NC(=O)c1cnccn1)B(O)O
active: Potency (CRL-7250) 59.6 nM and 51.7 nM | Potency (HEK293) 47.3 nM and 41.1 nM | Potency (HaCat [1]) 188 nM | Potency (KB-3-1) 58 nM and 105 nM | Potency (NIH3T3) 53.1 nM and 11.6 nM | Potency (MCC-26) 37.6 nM | Potency (MKL-1) 0.0266 µM | Potency (MKL-2) 0.006 µM | Potency (UISO) 26.6 nM | Potency (WaGa) 0.0168 µM | Potency (C33A) 0.1 µM

COC(=O)C1=C(C)NC(C)=C(C(=O)OC(C)C)C1c1cccc2nonc12 (centres undefined)
inactive: max response (CRL-7250) -24.3% | max response (HEK293) -10.7% | max response (HaCat [1]) -5.13% and 3.88% | max response (KB-3-1) 5.12% and -6.21% | max response (NIH3T3) 1.63% | Potency (MCC-13) | Potency (MKL-1) | Potency (MKL-2) | Potency (UISO) | Potency (WaGa) | Potency (C33A)

CCCCCCCCOc1ccccc1C(=O)Nc1ccc(C(=O)OCC[N+](C)(CC)CC)cc1
inactive: max response (CRL-7250) -18.9% and -13.2% | max response (HaCat [1]) -9.66% | max response (KB-3-1) 3.44% | max response (NIH3T3) -11.9% and 2.27% | Potency (MCC-13) | Potency (MCC-26) | Potency (C33A)
active: Potency (TAB109) 7.94 µM | Potency (TAB113) 10 µM | Potency (TAB165) 6.31 µM | Potency (W2) 6.75 µM | Potency (MKL-2) 16.6 µM and 5.96 µM | Potency (UISO) 15000 nM | Potency (WaGa) 29.9 µM

COc1cc(Nc2c(C#N)cnc3cc(OCCCN4CCN(C)CC4)c(OC)cc23)c(Cl)cc1Cl
active: Potency (CRL-7250) 3.72 µM and 6.51 µM | Potency (HEK293) 2.37 µM and 4.18 µM and 11.6 µM | Potency (HaCat [1]) 841 nM and 1.66 µM and 2.31 µM | Potency (NIH3T3) 9.44 µM and 1.18 µM and 8.2 µM | Potency (C33A) 14.1 µM
inactive: Potency (MKL-2)
8.41 µM (active) and inactive: Potency (MKL-1)
29.9 µM (active) and inactive: Potency (WaGa)

O=C1c2ccccc2-c2n[nH]c3cccc1c23
active: Potency (MKL-1) 3.32 µM | Potency (WaGa) 2.64 µM
inactive: Potency (SC27B) | Potency (TAB109) | Potency (TAB113) | Potency (TAB165) | max response (KB-3-1) -0.484% | Potency (MCC-13) | Potency (MCC-26)

O=Nc1c(-c2c(O)[nH]c3cc(Br)ccc23)[nH]c2ccccc12
active: Potency (HEK293) 14800 nM | Potency (HaCat [1]) 11800 nM | Potency (KB-3-1) 13.2 µM | Potency (MCC-13) 18.7 µM | Potency (MCC-26) 16600 nM | Potency (MKL-2) 16.6 µM | Potency (UISO) 59 nM

CN(C)CCc1c[nH]c2ccc(Cn3cncn3)cc12
inactive: Potency (SC27B) | Potency (TAB113) | Potency (TAB165) | max response (KB-3-1) 8.57% | outcome (KB-3-1) | Potency (MCC-13) | Potency (MCC-26) | Potency (MKL-1) | Potency (MKL-2) | Potency (UISO) | Potency (WaGa)
active: Potency (CRL-7250) 1.32 µM | Potency (HEK293) 743 nM

NCCCCNCCCN
active: Potency (MKL-2) 8.33 µM
inactive: max response (CRL-7250) -45.5% | outcome (HaCat [1]) | max response (KB-3-1) 1.33% | outcome (HACAT [2]) | Potency (MCC-13) | Potency (MCC-26) | Potency (UISO)

COCCCN1CCC(NC(=O)c2cc(Cl)c(N)c3c2OCC3)CC1
inactive: Potency (C33A)

CC(=O)O[C@H]1C(=O)[C@@]2(C)C([C@H](OC(=O)c3ccccc3)[C@]3(O)C[C@H](OC(=O)[C@H](O)[C@@H](NC(=O)c4ccccc4)c4ccccc4)C(C)=C1C3(C)C)[C@]1(OC(C)=O)CO[C@@H]1C[C@@H]2O (some centres undefined)
active: Potency (HEK293) 5.7 nM | Potency (KB-3-1) 1 nM and 7.2 nM | Potency (NIH3T3) 5.9 nM and 36 nM | Potency (MCC-26) 3.7 nM
inactive: max response (HEK293) -90.8% | Potency (MKL-1) | Potency (MKL-2)

Nc1nc(N)c(N=O)c(OCC2CCCCC2)n1
inactive: max response (HaCat [1]) -17.6% | Potency (MCC-26)
active: Potency (CRL-7250) 14.8 µM | Potency (NIH3T3) 16.6 µM

C=C(c1ccc(C(=O)O)cc1)c1cc2c(cc1C)C(C)(C)CCC2(C)C
inactive: Potency (SC27B) | Potency (TAB109) | Potency (TAB113) | Potency (TAB165) | Potency (C33A)

O=C(O)c1cc(=O)c2c(OCC(O)COc3cccc4oc(C(=O)O)cc(=O)c34)cccc2o1
inactive: Potency (SC27B) | Potency (TAB109) | Potency (TAB113) | Potency (TAB165) | Potency (W2) | Potency (C33A)

C[C@H](Cc1ccc(O)c(O)c1)[C@@H](C)Cc1ccc(O)c(O)c1
inactive: outcome (HaCat [1]) | max response (KB-3-1) -9.31% and -6.61% | max response (NIH3T3) -21.7% | outcome (HACAT [2]) | Potency (MCC-13) | Potency (MCC-26)
active: Potency (MKL-1) 11.8 µM | Potency (MKL-2) 18.7 µM | Potency (WaGa) 18.7 µM

N=C(N)c1ccc2cc(OC(=O)c3ccc(N=C(N)N)cc3)ccc2c1
inactive: max response (CRL-7250) -0.158% and -1.28% | max response (HEK293) -23.8% and 0.182% | max response (HaCat [1]) -5.52% and -24.6% | max response (KB-3-1) 12.9% | max response (NIH3T3) -7.31% and -12.8% | Potency (MCC-13) | Potency (MKL-1) | Potency (UISO) | Potency (C33A)
active: Potency (W2) 6.75 µM
inactive and 26.6 µM (active): Potency (WaGa)
